# Reference: PubChem BioAssay (Tox21)
# Inconclusive results are not listed. Where a call stands in place of a potency, no number is given. Calls of active or inactive are those of the source. Unless noted, the call rests on the fitted dose curve; in most records, active means well fitted cell-killing curve with a large enough effect in the repeat runs; inconclusive means weak or mixed curves, or effect the other way; inactive means no such curve, though single readings can be large or run the other way.
# Molecular target: Vitamin D3 receptor (Homo sapiens) (UniProt P11473)
# Test: qHTS assay to identify small molecule antagonists of the vitamin D receptor (VDR) signaling pathway (AID 743223; active means well fitted inhibition curve with a large enough effect in the signal ratio in the repeat runs, not every such curve was filed as active; the % refers to the signal ratio)
# Settings: VDR-UAS-bla HEK293T, beta-lactamase FRET ratio, 16 h; series mostly up to 61 µM
# How it was run: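 Inhibition of agonist-driven VDR signalling is scored in VDR-bla cells: 3 nM final 1alpha,25-dihydroxyvitamin D3 plus compound, 16 h at 37C, then beta-lactamase detection by FRET substrate fluorescence after 2 h.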
# Potency means the concentration at half of the fitted maximal effect.
# Vitamin D3 receptor (Homo sapiens), sequence (P11473 whole entry, looked up): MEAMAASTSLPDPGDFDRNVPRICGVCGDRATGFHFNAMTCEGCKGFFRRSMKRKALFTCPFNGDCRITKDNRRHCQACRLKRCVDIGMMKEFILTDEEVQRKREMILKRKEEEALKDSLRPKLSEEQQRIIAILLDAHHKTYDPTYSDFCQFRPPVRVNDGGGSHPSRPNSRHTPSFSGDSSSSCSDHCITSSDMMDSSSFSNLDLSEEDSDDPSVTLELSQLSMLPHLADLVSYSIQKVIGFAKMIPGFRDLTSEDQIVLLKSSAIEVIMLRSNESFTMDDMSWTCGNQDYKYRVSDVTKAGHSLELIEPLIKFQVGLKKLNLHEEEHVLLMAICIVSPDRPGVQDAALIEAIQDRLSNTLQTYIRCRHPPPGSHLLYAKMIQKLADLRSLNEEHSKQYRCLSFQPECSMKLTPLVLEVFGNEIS
row,Compound,Potency
1,c1ccc(OCC2CO2)cc1 (stereo not given),inactive
2,O=c1oc2ccccc2c(O)c1Cc1c(O)c2ccccc2oc1=O,inactive
3,c1ccc2c(c1)OCC(C1=NCCN1)O2 (stereo not given),16.9 µM (active)
4,S=C=Nc1cccc2ccccc12,inactive
5,CC1(C)CC/C(=C/c2ccc(Cl)cc2)C1(O)Cn1cncn1 (stereo not given),inactive
6,CC(C)CC(C)(c1ccc(O)cc1)c1ccc(O)cc1,54.9 µM (active)
7,CNC(C)Cc1ccc2c(c1)OCO2 (stereo not given),inactive
8,Cc1cc(C)cc(OP(=O)(Oc2cc(C)cc(C)c2)Oc2cc(C)cc(C)c2)c1,inactive
9,Oc1cc(Cl)c(Cl)c(Cl)c1,inactive
10,COC(=O)N(C(=O)N1CO[C@@]2(C(=O)OC)Cc3cc(Cl)ccc3C2=N1)c1ccc(OC(F)(F)F)cc1,inactive

# System: not listed separately
# Test: qHTS assay to identify small molecule agonists of the vitamin D receptor (VDR) signaling pathway - cell viability counter screen (AID 743224); further: nearly all actives have a fitted effect of over 50% in size
# Settings: VDR-bla HEK293T viability, CellTiter-Glo luminescence, 16 h; series mostly up to 62.6 µM
# How it was run: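 Counter screen run in the same wells as the VDR-bla reporter assay: CellTiter-Glo luminescence, 30 min at room temperature, after 16 h compound treatment at 37C of cells pre-plated for 4 h.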
row,Compound,Potency
1,[CH3][Hg][Cl],38.8 µM (active)
2,CC(C)CCCCCCCOP(=O)(Oc1ccccc1)Oc1ccccc1,inactive
3,O=c1ssc(Cl)c1Cl,43.6 µM (active)
4,O=c1[nH]c2ccccc2n1CCCN1CCC(n2c(=O)[nH]c3cc(Cl)ccc32)CC1,inactive
5,CCCCOCN(C(=O)CCl)c1c(CC)cccc1CC,49 µM (active)
6,ClC1=C(Cl)[C@]2(Cl)[C@@H]3[C@@H]4C[C@@H]([C@H]5O[C@@H]45)[C@@H]3[C@@]1(Cl)C2(Cl)Cl,30.6 µM (active)
7,CCCSP(=O)(OCC)SCCC,inactive
8,Cc1cc(C(F)(C(F)(F)F)C(F)(F)F)ccc1NC(=O)c1cccc(I)c1C(=O)NC(C)(C)CS(C)(=O)=O,inactive
9,CC(=O)Nc1ccc2c(c1)Cc1ccccc1-2,inactive
10,CC1CCC(C(C)C)C(OC(=O)c2ccccc2N)C1 (stereo not given),34.2 µM (active)
